Measurements taken from PubChem BioAssay (NCI).
Several values for one entry are separate records, joined by “and”; a condition that tells them apart may be missing. Identical values can stand only once. This is part of a sample that, as a whole, favours compounds with a hit. Of some 79,000 tested, about 15% had one in any assay. Activity calls are given as the source filed them. Cut-off read from the data, not from the text of the source: active = growth inhibition above about 70%; inactive = the rest.

Key:
[1] = NCI Yeast Anticancer Drug Screen. Data for the rad50 strain (AID 155);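 note: 0% = growth of vehicle-only cultures of the same strain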; conditions: S. cerevisiae rad50 strain growth inhibition, hits give high values; at 50.0 µM unless noted
Summary of the method: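 Compounds were tested on a yeast strain with an engineered DNA damage repair alteration; the reported value is growth inhibition normalised to vehicle treatment.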

[2] = NCI Yeast Anticancer Drug Screen. Data for the sgs1 mgt1 strain (AID 161);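 note: 0% = growth of cultures given vehicle only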; conditions: S. cerevisiae sgs1 mgt1 strain, hits give high values; at 50.0 µM unless noted
Summary of the method: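 Read-out: growth inhibition vs vehicle controls. Cells: mutant yeast strain deficient in DNA damage repair.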

[3] = NCI Yeast Anticancer Drug Screen. Data for the cln2 rad14 strain (AID 165);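 note: 0% = growth equal to vehicle treated cultures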; conditions: S. cerevisiae cln2 rad14 strain, hits give high values; at 50.0 µM unless noted
Summary of the method: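 The screen exposed genetically defined yeast (cln2 rad14) to test compounds and scored growth inhibition relative to vehicle-treated controls.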

[4] = NCI Yeast Anticancer Drug Screen. Data for the bub3 strain (AID 167); conditions: S. cerevisiae bub3 mutant strain, hits give high values; at 50.0 µM unless noted
Summary of the method: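 Growth of a checkpoint-deficient yeast mutant is measured after compound exposure. Values represent inhibition relative to vehicle.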

[5] = NCI Yeast Anticancer Drug Screen. Data for the mlh1 rad18 strain (AID 175); conditions: S. cerevisiae mlh1 rad18 strain growth inhibition, hits give high values; at 50.0 µM unless noted
Summary of the method: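 Compound-treated yeast growth, normalised to vehicle controls. Strain bears defined DNA repair mutations.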

Measured: growth inhibition

CCCCCCCCCCCC[N+](C)([O-])CCCCCC[N+](C)([O-])CCCCCCCCCCCC (configuration not stated)
active: [1] 96.2% | [2] 97.8% | [3] 96.5% | [4] 96.5% | [5] 97%

N#Cc1c(O)c(N=Nc2ccc(Cl)cc2)c(=O)n2c1[nH]c1ccccc12
inactive: [1] 11.6% | [2] 21.2% | [3] 28.9% | [4] 10.5% | [5] 18.7%

O=C(NCCO)c1c(O)c2ccccc2[nH]c1=O
inactive: [1] 2.8% | [2] -6.05% | [3] 12.9% | [4] 6.55% | [5] 2.9%

COc1ccc(C(N2CCNCC2)N2CCNCC2)cc1
inactive: [1] 13.7% | [2] 19.6% | [3] -30.1% | [4] -3.5% | [5] 48.3%

Clc1cc(NCc2ccco2)ncn1
inactive: [1] -21.8% | [2] -19.5% | [3] -3.9% | [4] 0.85% | [5] -11.2%

CN1C(=O)C(c2c[nH]c3ccccc23)N(C)C(=O)C1c1c[nH]c2ccccc12 (configuration not stated)
inactive: [1] -29.9% | [2] -79.5% | [3] -20.1% | [4] -27.9% | [5] -20%

CC1(C)COC1(c1ccccc1)c1cccnc1 (configuration not stated)
inactive: [1] -45.1% | [2] -14.1% | [3] -39.2% | [4] 8.15% | [5] -16.8%

O=C(O)C1CCC(=O)N1Cc1c[nH]c2ccccc12 (configuration not stated)
inactive: [1] -2.2% | [2] -10.2% | [3] -0.15% | [4] 15.4% | [5] -10.8%

O=C(CCl)NNC1=Nc2ccc(Cl)cc2SC1
inactive: [1] -2.2% | [2] 8.55% | [3] 0.6% | [4] 5.8%

O=C1C=CC(=O)C(CNc2ccc(C(=O)OCc3ccccc3)cc2)=C1
inactive: [1] 23.6% | [2] -28.9% | [3] -30.6% | [4] -42.9% | [5] -3.1%

Cc1ccc(NCC2CC/C(=C\c3ccc(Cl)cc3)C2=O)cc1 (configuration not stated)
inactive: [1] -43.8% | [2] -33.4% | [3] -50.5% | [4] -10.2% | [5] -32.3%

CCCCOC(=O)CC(O)C(=O)OCCCC (configuration not stated)
inactive: [1] 39.1% | [2] -17.5% | [3] -61.2% | [4] -29.9%

NC1=NCC(CN2CCCCC2)O1 (configuration not stated)
inactive: [1] 7.1% | [2] -4.05% | [3] -2.4% | [4] -8.3% | [5] 5.9%

COc1cc(CNc2ccccc2)ccc1O
inactive: [1] -15.2% | [2] -16.9% | [3] -8.1% | [4] 10.9% | [5] -8.4%

COC(=O)C(NC(=O)c1ccccc1)C(c1ccc(Cl)cc1)P(=O)(OC)OC (configuration not stated)
inactive: [1] -19.6% | [2] 12% | [3] 22.2% | [4] -7.85% | [5] -17.9%

O=C(O)[C@H](Cc1ccccc1)N1C(=O)N[C@@H](Cc2ccccc2)C1=O
inactive: [1] -21.6% | [2] 4.75% | [3] 2.35% | [4] 3.6% | [5] -2.7%

O=c1[nH]c(=O)c2[nH]c(Br)nc2[nH]1
inactive: [1] 2.35% | [2] -12.7% | [3] 0.2% | [4] -8.45% | [5] 3.85%

COc1cc(O)c(C/C=C/c2ccccc2)cc1O
inactive: [1] 49.6% | [2] 27.6% | [3] -12.3% | [4] 29.1% | [5] 64.9%

CC(C)NCC(O)COc1cccc2[nH]c3ccccc3c12 (configuration not stated)
inactive: [1] -2.75% | [2] -8.5% | [3] -36.4% | [4] -0.8% | [5] -0.4%

COC(=O)c1ccc2c(c1)CC1(C2)Cc2cc3c(cc2C1)CCC3
inactive: [1] -19.4% | [2] -17.5% | [3] 9.95% | [4] 12.8% | [5] -12.5%

C=Nc1ccc(Nc2ccccc2)cc1
inactive: [1] 5.7% | [2] -2.4% | [3] -3.25% | [4] -1.6% | [5] 3.3%

CC(=O)OCC1OC(n2c(=O)[nH]c(=O)c3n[nH]nc32)C(OC(C)=O)C(OC(C)=O)C1OC(C)=O (configuration not stated)
inactive: [1] -4.2% | [2] 3.4% | [3] 24.9% | [4] -1.05% | [5] -4.35%

CSC1=NC(C(N)=O)C(N)N1C (configuration not stated)
inactive: [1] -3.1% | [2] 6.3% | [3] 17.4% | [4] 1.35% | [5] 12%

O=c1[nH]cnc2nc(N3CCOCC3)sc12
inactive: [1] -15.7% | [2] -1.7% | [3] -5.8% | [4] -6.5% | [5] -4.65%

CC1OC(O)C(O)C(O)C1O (configuration not stated)
inactive: [1] -19.3% and 13.9% | [2] -43.6% and 31% | [3] -65.2% and 34.1% | [4] -39.3% and 27.2% | [5] -28.6% and 25.6%

CCc1cc(N(C)C)ccc1N=Nc1ccc([N+](=O)[O-])cc1
inactive: [1] 43.8% | [2] 13.5% | [3] -26.1% | [4] 9.1% | [5] 28.9%

O=C1Oc2ccccc2C(=O)/C1=C/N1C(=O)N/C(=C\c2cccc(O)c2)C1=O
inactive: [1] 21.9% | [2] 37.6% | [3] 45.5% | [4] 15.7% | [5] -7.5%

CN(C)C(=O)C(c1ccccc1)C(c1ccccc1)N(C)C=O (configuration not stated)
inactive: [1] -3.5% | [2] 0.2% | [3] -3.3% | [5] 25.1%

O=C1CC2(C(=O)O)CC3CC2C(O1)C3I (configuration not stated)
inactive: [1] 13.7% | [2] 24.1% | [3] 13.1% | [4] 14.5% | [5] 21.2%

[N-]=[N+]=CC(=O)CCC(=O)N(c1ccccc1)c1ccccc1
inactive: [1] -30% | [2] -52.5% | [3] -28.5% | [4] 2.2% | [5] -30.6%

COCc1cccc2ccnc(COC)c12
inactive: [1] -8.2% | [2] 5.95% | [3] 9.4% | [4] -8.35% | [5] 5.25%
